Measured values published in PubChem BioAssay (EPA / NIEHS).
Calls of active or inactive are those of the source. Rule for the calls: active = hit-call score of the fitted dose curve at least 0.9, where 1 is the maximum; inactive = score below 0.9.

What was measured:
Conditions in all cases: mRNA level, 48 h; actives raise or lower the signal
BCL2L11 (gene 10018) = assay: LTEA_HepaRG_BCL2L11: Life Technologies and Expression Analysis (LTEA) Assay for Bcl-2 (BCL2L11) gene using HepaRG (AID 2283473)
In short: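 Human hepatic HepaRG cultures are treated 48 h with test chemicals (maximum 100 uM, 0.5% DMSO vehicle). Expression of BCL2L11 is measured by qRT-PCR against ACTB, GAPDH and POLR2A, with activity in either direction scored relative to vehicle.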

[1] = read-out: Apolipoprotein A-V (APOA5) gene, APOA5 (gene 116519); assay: LTEA_HepaRG_APOA5: Life Technologies and Expression Analysis (LTEA) Assay for Apolipoprotein A-V (APOA5) gene using HepaRG (AID 2283474)
In short: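 Concentration-response of APOA5 expression in HepaRG: eight half-log doses to 100 uM, 48 h, qRT-PCR normalized to ACTB/GAPDH/POLR2A, bidirectional fitting with 0.5% DMSO as baseline.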

[2] = read-out: Apoptosis regulator Bcl-2 (Homo sapiens) (UniProt P10415); assay: LTEA_HepaRG_BCL2: Life Technologies and Expression Analysis (LTEA) Assay for Bcl-2 gene using HepaRG (AID 2283475)
In short: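 qRT-PCR of BCL2 transcript, normalized to three housekeeping genes (ACTB, GAPDH, POLR2A), after 48 h chemical exposure of HepaRG cells; concentrations top 100 uM with half-log dilutions, 0.5% DMSO vehicle, duplicates; changes up or down fitted relative to vehicle.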

[3] = read-out: Bcl-2 (BID) gene, BID (gene 637); assay: LTEA_HepaRG_BID: Life Technologies and Expression Analysis (LTEA) Assay for Bcl-2 (BID) gene using HepaRG (AID 2283476)
In short: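 Duplicate 48 h treatments of HepaRG cells in serum-free induction medium spanned 100 uM downward in half-log steps, 0.5% DMSO. Transcript change quantified by qRT-PCR against three housekeeping genes, fitted up or down versus DMSO.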

Caspase-3 (Homo sapiens) = Caspase-3 (Homo sapiens) (UniProt P42574); assay: LTEA_HepaRG_CASP3: Life Technologies and Expression Analysis (LTEA) Assay for cysteine-aspartic acid protease (CASP3) using HepaRG (AID 2283477)
In short: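 Transcript-level assay: CASP3 mRNA in human HepaRG after 48 h treatment, eight half-log concentrations from 100 uM in 0.5% DMSO, quantified by qRT-PCR.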

[4] = read-out: Cytochrome P450 (CYP24A1), CYP24A1 (gene 1591); assay: LTEA_HepaRG_CYP24A1: Life Technologies and Expression Analysis (LTEA) Assay for Cytochrome P450 (CYP24A1) using HepaRG (AID 2283478)
In short: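 Gene expression of CYP24A1 by TaqMan qRT-PCR in HepaRG after 48 h treatment, highest concentration 100 uM; activity fitted in both directions relative to DMSO vehicle.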

[5] = read-out: cysteine-aspartic acid protease (CASP8), CASP8 (gene 841); assay: LTEA_HepaRG_CASP8: Life Technologies and Expression Analysis (LTEA) Assay for cysteine-aspartic acid protease (CASP8) using HepaRG (AID 2283480)
In short: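 CASP8 transcript measured by TaqMan qRT-PCR with ACTB/GAPDH/POLR2A normalization, after 48 h chemical exposure of HepaRG cells in serum-free induction medium. Eight concentrations, top 100 uM, half-log steps, 0.5% DMSO vehicle; fits in both directions versus DMSO.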

[6] = read-out: Cytochrome P450 (CYP2B6), CYP2B6 (gene 1555); assay: LTEA_HepaRG_CYP2B6: Life Technologies and Expression Analysis (LTEA) Assay for Cytochrome P450 (CYP2B6) using HepaRG (AID 2283481)
In short: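 Human HepaRG, 48 h dosing, 0.5% DMSO vehicle, top dose 100 uM. CYP2B6 transcript by qRT-PCR, housekeeping-normalized, bidirectional curve fit.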

[7] = read-out: Cytochrome P450 2C19 (Homo sapiens) (UniProt P33261); assay: LTEA_HepaRG_CYP2C19: Life Technologies and Expression Analysis (LTEA) Assay for CYP2C19 using HepaRG (AID 2283482)
In short: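 Endpoint: CYP2C19 mRNA change, bidirectional fit vs 0.5% DMSO. Cells: HepaRG, 48 h exposure, eight-point series topping at 100 uM. Quantitation: qRT-PCR normalized to ACTB, GAPDH, POLR2A.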

CYP2C8 (gene 1558) = assay: LTEA_HepaRG_CYP2C8: Life Technologies and Expression Analysis (LTEA) Assay for CYP2C8 using HepaRG (AID 2283483)
In short: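 CYP2C8 expression measured by TaqMan qRT-PCR and normalized to three housekeeping genes. HepaRG cultures were treated for 48 h with an eight-point half-log series topping at 100 uM, vehicle 0.5% DMSO, duplicates; fitted both directions against DMSO.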

CYP2C9 (gene 1559) = assay: LTEA_HepaRG_CYP2C9: Life Technologies and Expression Analysis (LTEA) Assay for CYP2C9 using HepaRG (AID 2283484)
In short: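 CYP2C9 transcript level, quantified by TaqMan qRT-PCR against three housekeeping genes, was fitted bidirectionally relative to 0.5% DMSO. HepaRG cultures were treated 48 h, in duplicate, at eight half-log concentrations topping at 100 uM.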

CYP2E1 (gene 1571) = assay: LTEA_HepaRG_CYP2E1: Life Technologies and Expression Analysis (LTEA) Assay for CYP2E1 using HepaRG (AID 2283485)
In short: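 CYP2E1 transcript measured by Fluidigm qRT-PCR against three housekeeping genes in human HepaRG cells treated 48 h (top 100 uM, half-log steps, 0.5% DMSO vehicle). Gain or loss fitted relative to DMSO baseline.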

CYP4A11 (gene 1579) = assay: LTEA_HepaRG_CYP4A11: Life Technologies and Expression Analysis (LTEA) Assay for CYP4A11 using HepaRG (AID 2283486)
In short: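 Human hepatic HepaRG cultures receive duplicate 48 h exposures across a concentration-response series topping at 100 uM. Expression changes in CYP4A11 are measured by qRT-PCR relative to DMSO controls.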

[8] = read-out: Cytochrome P450 3A4 (Homo sapiens) (UniProt P08684); assay: LTEA_HepaRG_CYP3A4: Life Technologies and Expression Analysis (LTEA) Assay for CYP3A4 using HepaRG (AID 2283487)
In short: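 HepaRG, 48 h exposure, 8-pt CRC from 100 uM (half-log), 0.5% DMSO, duplicates; serum-free induction medium. Readout: CYP3A4 mRNA, qRT-PCR, ACTB/GAPDH/POLR2A normalization. Bidirectional fit vs DMSO.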

[9] = read-out: DNA damage-inducible transcript 3 (DDIT3), DDIT3 (gene 1649); assay: LTEA_HepaRG_DDIT3: Life Technologies and Expression Analysis (LTEA) Assay for DNA damage-inducible transcript 3 (DDIT3) using HepaRG (AID 2283488)
In short: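 DDIT3 transcript was quantified by qRT-PCR with ACTB/GAPDH/POLR2A normalization after 48 h chemical treatment of differentiated HepaRG cells in 0.5% DMSO. Dosing was eight-point, half-log, top 100 uM, duplicate wells. Curves fitted bidirectionally versus DMSO.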

[10] = read-out: Pro-epidermal growth factor (Homo sapiens) (UniProt P01133); assay: LTEA_HepaRG_EGF: Life Technologies and Expression Analysis (LTEA) Assay for Epidermal growth factor (EGF) using HepaRG (AID 2283489)
In short: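 Concentration-response mRNA assay: HepaRG cells dosed 48 h (max 100 uM, 0.5% DMSO), EGF measured by qRT-PCR and normalized to ACTB/GAPDH/POLR2A.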

[11] = read-out: Early growth response protein 1 (EGR1) transcription factor, EGR1 (gene 1958); assay: LTEA_HepaRG_EGR1: Life Technologies and Expression Analysis (LTEA) Assay for Early growth response protein 1 (EGR1) transcription factor using HepaRG (AID 2283490)
In short: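 EGR1 transcript levels quantified by qRT-PCR (Fluidigm arrays) against three housekeeping genes after 48 h chemical exposure of HepaRG cells. Eight-point half-log series topping at 100 uM, 0.5% DMSO vehicle, analyzed for gain or loss.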

[12] = read-out: Ezrin (EZR), EZR (gene 7430); assay: LTEA_HepaRG_EZR: Life Technologies and Expression Analysis (LTEA) Assay for Ezrin (EZR) using HepaRG (AID 2283491)
In short: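 Read-out is EZR transcript level by qRT-PCR, normalized to three housekeeping genes and fitted bidirectionally against the DMSO control. Human HepaRG cells received test chemicals for 48 h at eight half-log concentrations up to 100 uM in 0.5% DMSO.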

[13] = read-out: Cytochrome P450 3A7 (Homo sapiens) (UniProt P24462); assay: LTEA_HepaRG_CYP3A7: Life Technologies and Expression Analysis (LTEA) Assay for CYP3A7 using HepaRG (AID 2283492)
In short: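 qRT-PCR of CYP3A7 in HepaRG lysates after 48 h treatment; concentration-response (8 points, max 100 uM) analysed bidirectionally relative to 0.5% DMSO controls.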

Measured: AC50

Sequence of Cytochrome P450 2C19 (Homo sapiens) (P33261 whole entry, looked up): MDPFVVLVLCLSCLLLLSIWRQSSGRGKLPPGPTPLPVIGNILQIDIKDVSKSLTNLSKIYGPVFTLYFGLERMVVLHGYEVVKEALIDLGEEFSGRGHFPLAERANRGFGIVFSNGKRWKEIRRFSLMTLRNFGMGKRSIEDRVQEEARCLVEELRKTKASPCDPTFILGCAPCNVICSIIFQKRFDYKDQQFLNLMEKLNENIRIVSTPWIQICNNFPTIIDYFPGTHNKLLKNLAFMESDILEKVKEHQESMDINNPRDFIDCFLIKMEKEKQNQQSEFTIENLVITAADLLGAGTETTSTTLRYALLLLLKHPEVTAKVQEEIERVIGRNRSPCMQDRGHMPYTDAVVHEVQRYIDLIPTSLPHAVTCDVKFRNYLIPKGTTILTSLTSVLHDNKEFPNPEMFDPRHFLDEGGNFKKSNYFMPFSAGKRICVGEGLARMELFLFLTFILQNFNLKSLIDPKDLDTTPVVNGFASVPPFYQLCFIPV
Sequence of Caspase-3 (Homo sapiens) (P42574 whole entry, looked up): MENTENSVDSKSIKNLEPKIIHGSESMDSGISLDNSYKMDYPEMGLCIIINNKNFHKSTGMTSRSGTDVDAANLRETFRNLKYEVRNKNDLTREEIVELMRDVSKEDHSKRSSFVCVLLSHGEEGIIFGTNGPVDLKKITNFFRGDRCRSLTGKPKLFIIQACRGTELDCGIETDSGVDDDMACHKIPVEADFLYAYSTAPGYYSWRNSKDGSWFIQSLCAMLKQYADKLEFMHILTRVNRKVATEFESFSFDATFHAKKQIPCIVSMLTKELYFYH
Sequence of Cytochrome P450 3A4 (Homo sapiens) (P08684 whole entry, looked up): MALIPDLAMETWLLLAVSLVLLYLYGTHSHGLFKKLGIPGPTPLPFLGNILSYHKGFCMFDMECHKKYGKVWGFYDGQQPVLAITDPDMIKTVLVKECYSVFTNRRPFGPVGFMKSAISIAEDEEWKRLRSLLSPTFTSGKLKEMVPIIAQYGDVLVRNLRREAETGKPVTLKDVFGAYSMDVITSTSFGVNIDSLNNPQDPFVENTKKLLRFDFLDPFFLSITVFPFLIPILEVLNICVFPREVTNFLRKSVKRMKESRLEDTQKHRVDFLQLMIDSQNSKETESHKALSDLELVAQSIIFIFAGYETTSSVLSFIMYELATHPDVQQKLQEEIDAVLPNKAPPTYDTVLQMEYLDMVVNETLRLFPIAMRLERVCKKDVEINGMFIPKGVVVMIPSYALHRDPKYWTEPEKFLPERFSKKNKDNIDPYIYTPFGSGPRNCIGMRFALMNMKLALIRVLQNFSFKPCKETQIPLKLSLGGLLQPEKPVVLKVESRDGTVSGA
Sequence of Cytochrome P450 3A7 (Homo sapiens) (P24462 whole entry, looked up): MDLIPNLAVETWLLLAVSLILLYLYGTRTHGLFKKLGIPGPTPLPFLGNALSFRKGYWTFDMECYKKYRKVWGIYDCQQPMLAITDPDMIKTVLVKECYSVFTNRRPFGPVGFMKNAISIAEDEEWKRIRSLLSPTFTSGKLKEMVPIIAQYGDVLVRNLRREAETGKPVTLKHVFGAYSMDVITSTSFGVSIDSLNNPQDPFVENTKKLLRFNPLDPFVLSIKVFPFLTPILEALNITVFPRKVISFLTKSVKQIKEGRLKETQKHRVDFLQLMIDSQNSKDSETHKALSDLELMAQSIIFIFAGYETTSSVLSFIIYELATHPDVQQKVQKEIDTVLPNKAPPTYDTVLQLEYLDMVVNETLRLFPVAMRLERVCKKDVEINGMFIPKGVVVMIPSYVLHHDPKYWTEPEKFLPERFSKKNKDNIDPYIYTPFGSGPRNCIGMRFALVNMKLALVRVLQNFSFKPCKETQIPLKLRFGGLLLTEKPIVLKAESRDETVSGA
Sequence of Apoptosis regulator Bcl-2 (Homo sapiens) (P10415 whole entry, looked up): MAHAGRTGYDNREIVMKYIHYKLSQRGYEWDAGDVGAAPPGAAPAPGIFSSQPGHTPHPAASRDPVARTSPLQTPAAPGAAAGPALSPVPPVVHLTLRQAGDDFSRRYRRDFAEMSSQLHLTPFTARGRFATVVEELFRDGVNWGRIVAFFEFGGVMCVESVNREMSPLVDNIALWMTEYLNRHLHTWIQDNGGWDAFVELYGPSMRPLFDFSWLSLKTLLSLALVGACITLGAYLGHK

CCCCCCCCCC
inactive: all assays above

NC(=O)N1c2ccccc2C=Cc2ccccc21
active: [6] 5.83 µM | [7] 15.9 µM | CYP2E1 (gene 1571) 41.8 µM
not listed: [2] | [8] | [13]
inactive: all other assays above

O=C(O)[C@H](O)[C@@H](O)C(=O)O
inactive: BCL2L11 (gene 10018) | [1] | [3] | Caspase-3 (Homo sapiens) | [5] | [9] | [10] | [11] | [12]

COc1cc(C(C)C)c2c(c1)S(=O)(=O)N(COc1cc(=O)n3cccc(OCCN4CCCCC4)c3n1)C2=O
inactive: BCL2L11 (gene 10018) | [3] | Caspase-3 (Homo sapiens) | [4] | [5] | [9] | [12]
active: [1] 22.6 µM | [6] 22.5 µM | [7] 19.3 µM | CYP2C8 (gene 1558) 19.9 µM | CYP2C9 (gene 1559) 23.6 µM | CYP2E1 (gene 1571) 17.2 µM | CYP4A11 (gene 1579) 20.8 µM | [8] 20.8 µM | [10] 8.03 µM | [11] 15.4 µM | [13] 23.6 µM
